TDP1 cell CPT = qHTS for Inhibitors of human tyrosyl-DNA phosphodiesterase 1 (TDP1): qHTS in cells in presence of CPT. AID 686979, 2013. chicken DT40 Tdp1-/-;hTDP1 cells + 20 nM CPT, ATP luminescence, 48 h. Potency, µM (series often up to 46.2 µM), inactives show at the highest dose activity change, negative = growth inhibition, hits mostly inhibitors. actives 12% (n = 420,000); note: nearly all actives have a fitted effect of over 55% in size
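Chicken DT40 Tdp1-/- cells stably complemented with human TDP1 were seeded at 400 cells/well in medium containing 20 nM camptothecin, exposed to pin-transferred compounds, and grown at 37 °C for at least 48 hr. Viability was read as ATP luminescence.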
KB-V1 MDR tox = qHTS assay for MDR1-selective chemotherapeutics: Primary screen using the drug-selected MDR subline cells KB-V1. Potency, µM (series often up to 46.1 µM), usual class: cytotoxic. KB-V1 MDR cells viability, CellTiter-Glo, 72 h. actives 3.4% (n = 400,000); note: nearly all actives have a fitted effect of over 60% in size
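qHTS viability screen in drug-selected KB-V1 MDR cells: 72 h compound treatment at 37 degrees C, ATP luminescence end point.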
TDP1 cell noCPT = qHTS for Inhibitors of human tyrosyl-DNA phosphodiesterase 1 (TDP1): qHTS in cells in absence of CPT; DT40 Tdp1-/- hTDP1 cells, no CPT, ATP luminescence, 48 h; Potency, µM (doses to about 46.2 µM), inactives show at the top dose activity change, negative = growth inhibition, actives largely listed as inhibitors; actives 15% (n = 420,000); AID 686978, 2013; note: nearly all actives have a fitted effect of over 55% in size
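Chicken DT40 Tdp1-/- cells complemented with human TDP1, screened without camptothecin (DMSO vehicle only), 400 cells/well. Compounds pin-transferred, cells incubated at 37 °C for at least 48 hr. Growth read as ATP-dependent luminescence (CellTiter-Glo, 30 min at RT).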
HT1080 IDH1KD tx = qHTS for induction of synthetic lethality in tumor cells producing 2HG: qHTS for the HT-1080-IDH1KD cell line; HT-1080 IDH1 knockdown viability, ATP luminescence, 48 h; Potency, µM (series often up to 46.1 µM), without a hit: at the highest dose activity, negative = toxicity, actives largely listed as cytotoxic; actives 2% (n = 360,000); AID 686971, 2013;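 note: 0% = DMSO wells and -100% = cell-free medium wells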
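After a 2 h attachment period, IDH1KD HT-1080 cells took pin-transferred compound for 48 h at 37 °C; ATP-based luminescence after 10 min room-temperature reagent incubation reported viability.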
KB-3-1 cytotox = qHTS assay for MDR1-selective chemotherapeutics: Primary screen using the parental adenocarcinoma cell KB-3-1; AID 1347075, 2019; KB-3-1 viability, CellTiter-Glo ATP luminescence, 72 h; Potency, µM (top dose mostly 46.1 µM), most hits filed as cytotoxic; actives 1.4% (n = 400,000); note: nearly all actives have a fitted effect of over 60% in size
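Parental KB-3-1 viability, qHTS format: 72 h compound exposure, 37 °C; CellTiter-Glo; media-only wells and DMSO plates as controls; concentration-effect fits on corrected data.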
HT1080NT lethal = qHTS for induction of synthetic lethality in tumor cells producing 2HG: qHTS for the HT-1080-NT fibrosarcoma cell line. HT-1080-NT fibrosarcoma viability, CellTiter-Glo ATP luminescence, 48 h. actives 1.6% (n = 360,000). Potency, µM (doses to about 46.1 µM), for inactives: top-dose activity, negative = less viability, hits mostly cytotoxic. AID 686970, 2013;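 note: NT is the 2HG producing partner of a matched IDH1 knockdown line; 0% = DMSO-treated cells and -100% = media-only wells without cells; nearly all actives have a fitted effect of over 55% in size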
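HT-1080-NT; 750 cells/well; 5% FBS RPMI; 48 h compound, 37 degrees C; CellTiter-Glo luminescence; curve fitting and curve-class assignment.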
* marks the source's active call; other numbers are inactive results; i = inactive; ? = inconclusive; nt = not tested or not shown; [ ] = remark or other dose. A selection: hits, their analogues and other compounds. The true share with any hit is near 19%. Calls come from the whole dose curve; as a rule, active = well fitted curve in the direction sought with a large enough effect; inconclusive = small, poorly fitted or top-dose-only effect, or another doubt; inactive = no such curve, though single readings can be large; an effect the other way counts as inactive or inconclusive. Unless noted, % is set by controls: 0 for no effect and ±100 for the full control effect; potency is the fitted concentration of half-maximal effect.

SMILES	TDP1 cell CPT	KB-V1 MDR tox	TDP1 cell noCPT	HT1080 IDH1KD tx	KB-3-1 cytotox	HT1080NT lethal
COc1ccc(C(=O)CSc2nnc(-c3ccccn3)n2Cc2ccco2)cc1	-9%	18µM*	?	3%	i	6%
Cc1ccccc1C(=O)Nc1ccc(C(=O)NNC(=O)CCCOc2ccc(Cl)cc2Cl)cc1	?	i	-23%	-18%	i	-14%
O=C(c1ccc(C(F)(F)F)cc1)C1CCCN(C(=O)CCc2ccncc2)C1 (stereo not drawn)	8.2µM*	i	6.5µM*	-26%	i	-18%
Cc1nn(C)cc1CN(C)C(=O)c1nn2c(c1Br)NC(c1cccs1)CC2C(F)(F)F (stereo not drawn)	?	i	15µM*	-16%	i	-17%
CCN(c1ccccc1)S(=O)(=O)c1ccc(C(=O)NC2CCN(Cc3ccccc3)CC2)cc1	8.2µM*	?	7.3µM*	?	16µM*	-17%
COc1ccc(S(=O)(=O)NCC(c2ccc(N(C)C)cc2)N2CCc3ccccc32)cc1 (stereo not drawn)	?	i	?	nt	i	nt
Cc1c(Cl)cccc1NC(=O)COC(=O)c1c2c(nc3ccccc13)CCN(Cc1ccccc1)C2	?	2.1µM*	16µM*	?	?	?
CC(=O)c1ccc(N2CCN(C(=O)c3cc4c(-c5ccccc5F)nn(C)c4s3)CC2)cc1	18µM*	i	18µM*	-7%	i	-11%
Cn1c(Oc2cccnc2CN2CCCC2)nc2cc(-c3cccc(C(F)(F)F)c3)sc2c1=O	?	?	?	?	i	?
CCOC(=O)Cn1cnc2onc(-c3ccc(F)cc3)c2c1=O	-2%	i	0%	nt	i	nt
COc1ccccc1N1CCN(C(=O)c2ccc(NS(=O)(=O)c3ccc(C)cc3)cc2)CC1	?	i	?	-19%	i	0%
Cc1c(-c2ccccc2)nc2ccccc2c1C(=O)NCc1cccs1	?	12µM*	16µM*	-4%	i	-5%
CC(C)(C)c1ccc(C(=O)NC(=S)Nc2sc3c(c2C#N)CCC3)cc1	?	?	?	-6%	?	3%
CCC(=O)N1CCc2cc(S(=O)(=O)NC(C(=O)NCCc3ccc(OC)c(OC)c3)C(C)C)ccc21 (stereo not drawn)	-5%	i	-4%	nt	i	nt
O=C(O)[C@H]1[C@H]2C[C@H]3c4[nH]c5ccccc5c4CCN3C[C@@H]2CC[C@@H]1O	11µM*	nt	13µM*	nt	nt	nt
Cc1nn(-c2ccc(N3CCCCC3)nn2)c(C)c1CCC(=O)NCc1ccc(Cl)cc1	?	nt	26µM*	nt	nt	nt
Cc1ccc(NC(=S)N(CCN(C)C)C(C)c2ccco2)c(C)c1 (stereo not drawn)	?	?	?	-5%	i	?
COc1cccc(-c2csc(NC(=O)C3CC3)n2)c1	5.2µM*	i	6.5µM*	10%	i	20%
Cc1ccnc(NC(=O)C2CCCN(c3ncnc4c3nc3n4CCCCC3)C2)c1 (stereo not drawn)	-10%	i	?	22%	i	-5%
Cc1cc(C)cc(N2C(=O)N(Cc3cccc(F)c3)c3ccccc3S2(=O)=O)c1	-28%	i	?	nt	i	nt
CCCCNc1ncnc2c1cnn2Cc1ccc(Cl)cc1	9.2µM*	i	6.5µM*	?	?	?
COCc1c(C(=O)N2CCN(Cc3c(F)cccc3Cl)CC2)oc2ccccc12	?	i	21µM*	-8%	i	-5%
O=C(COc1ccccc1)Nc1ccc(C(=O)OCc2cc(=O)n3nc(C4CC4)sc3n2)cc1	-20%	?	1%	nt	i	nt
O=C(COc1ccccc1[N+](=O)[O-])N(Cc1ccco1)C1CCS(=O)(=O)C1 (stereo not drawn)	0%	i	17%	12%	i	14%
Cc1ccc(NC(=S)NC(=O)c2ccc(F)cc2)cc1S(=O)(=O)Nc1cccc(Cl)c1	5.2µM*	7.3µM*	5.8µM*	2.9µM*	5.2µM*	6.5µM*
SMILES	TDP1 cell CPT	KB-V1 MDR tox	TDP1 cell noCPT	HT1080 IDH1KD tx	KB-3-1 cytotox	HT1080NT lethal
c1nc(NCC2CCCO2)c2[nH]cnc2n1 (stereo not drawn)	-16%	i	-14%	-5%	i	1%
COc1cccc(-c2cc(CNC(=O)[C@H]3O[C@@H](n4cnc5c(N)ncnc54)[C@H](O)[C@@H]3O)no2)c1	8%	i	4%	0%	i	1%
O=C(NC1(C(F)(F)F)C(=O)Nc2c1c(=O)[nH]c(=O)n2-c1ccccc1)c1ccccc1Cl (stereo not drawn)	-15%	?	-20%	nt	i	nt
NC(=O)COc1ccccc1/C=C1/SC(=O)N(CC(=O)N2CCc3ccccc3C2)C1=O	21µM*	15µM*	18µM*	-16%	i	0%
COCCN1CCN(c2cc(-c3ccccc3)nc3cc(-c4cccc(F)c4)nn23)CC1	8.2µM*	i	9.2µM*	?	i	?
c1ccc2cc(CNCc3cccc4ccccc34)ccc2c1	?	i	?	23µM*	i	?
CCOc1ccccc1NC(=O)C(=O)/C=C(\O)c1cc(OC)ccc1OC	5.8µM*	?	5.2µM*	-8%	i	-9%
CN1CCN(c2ncnc3ccc(-c4ccc(C(=O)N(C)C)cc4)cc23)CC1	6%	nt	3%	nt	nt	nt
O=C(NCc1cccnc1)c1cc(-c2cccs2)on1	13µM*	i	?	-11%	i	-15%
